Screening data deposited in PubChem BioAssay by The Scripps Research Institute Molecular Screening Center.
PPARg SRC3 recr – agonists of human PPARgamma SRC-3 coactivator recruitment. biochemical PPARgamma/SRC-3 coactivator recruitment assay. 0.26% of 200,000 active. activation, % at 8 µM; in the data active means activation above about 23%;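 further: 0% = DMSO and 100% = reference agonist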
SRC1 TRFRET art – flags TR-FRET format artefacts in PPARgamma SRC-1 recruitment agonist screen; TR-FRET detection artefact counter-screen, emission ratio; hits give high values; TR-FRET ratio at 8 µM; 0.34% of 99,000 active; in the data active means TR-FRET ratio above about 2300
PPARg SRC2 recr – promotes SRC-2 coactivator recruitment by human PPARgamma | P37231 | PPARgamma LBD-SRC-2 recruitment, biochemical | activation, % at 8 µM | 0.34% of 200,000 active | AID 1032;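 further: 0% = vehicle and 100% = reference agonist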
SRC3 TRFRET art – counter-screen for PPARgamma SRC-3 recruitment agonists: TR-FRET artefact | PPARgamma/SRC-3 format; hits give high values | TR-FRET ratio at 8 µM | 0.39% of 99,000 active; in the data active means TR-FRET ratio above about 2000
SRC2 TRFRET art – counter-screen for PPARgamma SRC-2 recruitment agonists: TR-FRET artefact; TR-FRET ratio at 8 µM; 0.4% of 200,000 active; AID 1049; hits give high values; in the data active means TR-FRET ratio above about 2000
PPARg SRC-1 ag – promotes SRC-1 coactivator recruitment by human PPARgamma; PPARgamma-SRC-1 coactivator recruitment biochemical assay; activation, % at 8 µM; 0.41% of 200,000 active; in the data active means activation above about 19%;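 further: 0% = DMSO and 100% = reference agonist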
PPARg SRC2 conf – confirmation of agonists of SRC-2 recruitment by human PPARgamma. biochemical SRC-2 recruitment by PPARgamma. AID 1297. activation, % at 8 µM. 52% of 790 active. shares compounds with PPARg SRC3 recr;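 further: 0% = vehicle alone and 100% = reference agonist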
PPARg SRC1 ag – confirmation of agonists of SRC-1 recruitment by human PPARgamma. shares compounds with PPARg SRC3 recr. 43% of 790 active. activation, % at 8 µM. PPARgamma–SRC-1 coactivator recruitment biochemical assay; in the data active means activation above about 20%;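 further: 0% = vehicle wells and 100% = reference agonist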
PPARg SRC3 ag – human PPARgamma SRC-3 recruitment agonism, confirmation. shares compounds with PPARg SRC3 recr. 29% of 790 active. activation, % at 8 µM. biochemical PPARgamma-SRC-3 coactivator recruitment, agonist mode; in the data active means activation above about 24%;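 further: 0% = vehicle wells and 100% = reference agonist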
Target sequence (P37231 whole entry, looked up): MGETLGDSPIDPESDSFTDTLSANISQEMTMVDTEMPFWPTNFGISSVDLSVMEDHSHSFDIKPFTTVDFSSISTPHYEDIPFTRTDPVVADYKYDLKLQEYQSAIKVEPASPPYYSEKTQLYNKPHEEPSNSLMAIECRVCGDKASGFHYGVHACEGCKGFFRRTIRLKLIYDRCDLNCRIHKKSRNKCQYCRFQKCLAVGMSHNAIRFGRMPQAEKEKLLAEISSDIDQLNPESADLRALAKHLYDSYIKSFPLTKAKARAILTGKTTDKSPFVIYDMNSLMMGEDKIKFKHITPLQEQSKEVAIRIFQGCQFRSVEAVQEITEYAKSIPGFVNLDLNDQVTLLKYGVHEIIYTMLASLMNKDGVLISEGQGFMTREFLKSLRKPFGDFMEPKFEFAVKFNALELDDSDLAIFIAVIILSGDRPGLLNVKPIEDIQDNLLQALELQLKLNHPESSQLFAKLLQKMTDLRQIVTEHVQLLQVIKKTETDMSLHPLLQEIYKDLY
Target sequence (Q9Y6Q9 whole entry, looked up): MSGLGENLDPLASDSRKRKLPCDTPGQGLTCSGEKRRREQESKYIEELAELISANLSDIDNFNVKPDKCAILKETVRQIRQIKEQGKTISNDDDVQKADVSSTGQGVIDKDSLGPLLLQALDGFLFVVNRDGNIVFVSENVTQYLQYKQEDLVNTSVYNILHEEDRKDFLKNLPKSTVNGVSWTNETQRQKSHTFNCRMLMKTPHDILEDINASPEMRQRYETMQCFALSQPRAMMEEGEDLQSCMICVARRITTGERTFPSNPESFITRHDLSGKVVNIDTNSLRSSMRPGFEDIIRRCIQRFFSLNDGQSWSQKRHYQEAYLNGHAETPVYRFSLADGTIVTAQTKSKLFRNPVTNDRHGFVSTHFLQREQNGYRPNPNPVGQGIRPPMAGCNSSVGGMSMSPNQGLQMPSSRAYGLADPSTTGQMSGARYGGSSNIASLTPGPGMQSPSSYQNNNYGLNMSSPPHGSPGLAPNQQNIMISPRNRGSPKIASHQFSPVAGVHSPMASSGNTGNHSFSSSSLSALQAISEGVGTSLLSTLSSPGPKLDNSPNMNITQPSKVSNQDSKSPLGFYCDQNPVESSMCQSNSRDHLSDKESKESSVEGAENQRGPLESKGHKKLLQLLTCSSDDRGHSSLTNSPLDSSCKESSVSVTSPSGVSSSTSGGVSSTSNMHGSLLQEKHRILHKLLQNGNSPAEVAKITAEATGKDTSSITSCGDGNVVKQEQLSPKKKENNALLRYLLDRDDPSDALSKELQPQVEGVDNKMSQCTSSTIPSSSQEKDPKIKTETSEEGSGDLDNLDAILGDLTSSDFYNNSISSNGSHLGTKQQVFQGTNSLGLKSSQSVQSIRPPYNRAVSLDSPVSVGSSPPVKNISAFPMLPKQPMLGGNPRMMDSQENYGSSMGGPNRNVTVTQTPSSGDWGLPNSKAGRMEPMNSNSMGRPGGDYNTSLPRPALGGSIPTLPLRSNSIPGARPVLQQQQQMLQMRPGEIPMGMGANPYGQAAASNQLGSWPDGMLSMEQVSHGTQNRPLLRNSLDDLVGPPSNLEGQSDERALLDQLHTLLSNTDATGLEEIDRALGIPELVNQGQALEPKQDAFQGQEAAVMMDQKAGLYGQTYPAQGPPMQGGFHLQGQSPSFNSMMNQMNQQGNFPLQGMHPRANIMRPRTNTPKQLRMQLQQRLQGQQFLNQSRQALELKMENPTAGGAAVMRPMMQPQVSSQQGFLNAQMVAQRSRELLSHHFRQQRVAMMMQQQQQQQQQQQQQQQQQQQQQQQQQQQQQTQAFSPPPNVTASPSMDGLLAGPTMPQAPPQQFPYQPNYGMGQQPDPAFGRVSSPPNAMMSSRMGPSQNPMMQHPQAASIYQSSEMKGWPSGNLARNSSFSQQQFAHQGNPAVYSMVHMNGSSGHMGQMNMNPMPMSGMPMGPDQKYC
Starred values were filed as active, the others as inactive; . = not tested or not shown. Only some compounds are listed: those with a hit (about 0.84% of all), similar ones and a draw of the others. Unless noted, no stated cut-off is given here; in the data, active means activation above about 22%; inactive means the rest.

SMILES | PPARg SRC3 recr | SRC1 TRFRET art | PPARg SRC2 recr | SRC3 TRFRET art | SRC2 TRFRET art | PPARg SRC-1 ag | PPARg SRC2 conf | PPARg SRC1 ag | PPARg SRC3 ag
O=C(CCCN1C(=O)c2ccccc2C1=O)NCc1cccnc1 | 3 | . | 0 | . | 1557 | -1 | . | . | .
c1ccc2[nH]c(CSc3ncnc4c3oc3ccccc34)nc2c1 | 72* | . | 71* | . | 2940* | 44* | 44* | 30* | 29*
Cc1ccc(S(=O)(=O)Nc2cnn(-c3ccccc3)c(=O)c2Cl)cc1 | 28* | 3010* | 39* | 2439* | 2289* | 34* | 47* | 35* | 28*
Cc1ccc(S(=O)(=O)NC(=O)CSc2nc3ccccc3s2)cc1 | 10 | . | 9 | . | 1561 | -3 | . | . | .
CCOC(=O)c1sc(NC(=O)c2ccco2)nc1-c1ccccc1 | 32* | . | 4 | . | 1718 | 26* | 32* | 20 | 17
c1ccc2nc(-c3ccc(N4CCOCC4)cc3)ccc2c1 | 71* | . | 6 | . | 1544 | 51* | 8 | 7 | 6
COc1cc(N=Nc2c(C)n(C)n(-c3ccccc3)c2=O)ccc1N | 11 | 1943 | 22 | 1714 | 1662 | 28* | 2 | 2 | 3
CCn1c(=O)cc(SCC(=O)N2CCC(C)CC2)c2ccccc21 | 108* | . | 79* | . | 3414* | 77* | 44* | 29* | 29*
OCCSc1ncnc2c1oc1ccccc12 | 7 | . | 23* | . | 1920 | 12 | 28* | 22* | 18
C=CCOc1ccc(C(=O)NC2CCCCC2)cc1 | 2 | . | 12 | . | 1504 | -2 | . | . | .
COC(=O)c1c(Cl)c2n3ccccc3c(C)c(-c3ccccc3)c-2c1C(=O)OC | 11 | 2328* | 24* | 2198* | 2016* | 18 | 1 | 3 | 3
O=C(Nc1nnc(-c2ccco2)s1)C1CCN(S(=O)(=O)c2ccc(Cl)cc2)CC1 | 36* | . | 20 | . | 1816 | 34* | 24* | 20 | 14
O=C(c1ccc(Nc2cccc(C(F)(F)F)c2)nc1)N1CCCC1 | 7 | . | -5 | . | 1376 | 0 | . | . | .
CC(C)CN1CCN(Cc2ccc(CN3CCCCC3)s2)CC1CCO (stereo not drawn) | 0 | 1686 | 9 | 1555 | 1194 | 0 | . | . | .
COc1cc(C(=O)N/N=c2/sc3ccccc3n2C)cc(OC)c1OC | 0 | 1686 | 0 | 1477 | 1548 | -3 | . | . | .
CN(C)c1ccc(N2CN=C3SCC(=O)N3C2)cc1 | 86* | . | 64* | . | 2229* | 50* | 6 | 10 | 3
O=c1/c(=C/c2ccc(O)c([N+](=O)[O-])c2)sc2nc3ccccc3n12 | -1 | 1575 | 6 | 1579 | 1432 | -1 | . | . | .
CC(C)C(Sc1nc(-c2ccccc2)cc(-c2ccccc2)c1C#N)C(=O)O (stereo not drawn) | 4 | 1481 | -7 | 1489 | 1171 | -5 | . | . | .
O=C(CCSCc1ccccc1F)NCc1cccs1 | 0 | 1774 | -3 | 1522 | 1317 | -7 | . | . | .
O=C(Nc1ccccc1)c1ccc(-c2ccccc2)s1 | 17 | 2787* | 39* | 2060* | 2178* | 39* | 44* | 35* | 26*
CCN=C1SC(C(=O)NCCc2ccccc2)CC(=O)N1CC (stereo not drawn) | -1 | . | -9 | . | 1353 | -4 | . | . | .
C=CCc1cc2c(oc(=O)c3ccccc32)c(C)c1O | 19 | 2491* | 26* | 2419* | 2206* | 28* | 21 | 13 | 14
CCOC(=O)c1sc(=S)n(-c2ccccc2Cl)c1SC | 31* | . | 31* | . | 1889 | 30* | 40* | 36* | 29*
CS(=O)(=O)c1nc(-c2ccc(Br)cc2)cc(-c2ccccc2)c1C#N | 111* | . | 7 | . | 2843* | 53* | 66* | 49* | 39*
O=C(CSc1ncnc2c1oc1ccccc12)Nc1cccc(Cl)c1 | 33* | . | 25* | . | 1548 | 11 | 27* | 22* | 19
SMILES | PPARg SRC3 recr | SRC1 TRFRET art | PPARg SRC2 recr | SRC3 TRFRET art | SRC2 TRFRET art | PPARg SRC-1 ag | PPARg SRC2 conf | PPARg SRC1 ag | PPARg SRC3 ag
CCN(CC)CCN1C(=O)C(O)=C(C(=O)c2cc3ccccc3o2)C1c1cccnc1 (stereo not drawn) | 52* | . | 40* | . | 2274* | 33* | 11 | 8 | 8
Cc1cccc[n+]1C1C(c2ccccc2)C(C#N)=C(C(=C=[N-])C#N)NC1(O)C1CC1 (stereo not drawn) | 29* | . | 26* | . | 2096* | 15 | 30* | 20* | 19
COc1ccc(-c2nc(S(=O)(=O)c3ccccc3)c(N3CCOCC3)o2)cc1 | 0 | 1614 | 6 | 1343 | 1502 | 4 | . | . | .
CCn1c(=O)cc(SCC(=O)Nc2ccc3c(c2)OCCO3)c2ccccc21 | 92* | . | 85* | . | 3434* | 69* | 65* | 46* | 43*
CCN(CC)c1ccc(NC(=O)c2cnn(CC)c2)cc1 | 27* | . | 22* | . | 1842 | 12 | -2 | -4 | 0
COc1ccc(C(=O)CCC(=O)N2CCN(c3ccc(N4CCOCC4)nn3)CC2)cc1 | 10 | . | 2 | . | 1690 | 3 | . | . | .
O=C(Nn1c(-c2ccccc2)nc2ccccc2c1=O)c1ccco1 | 3 | . | 5 | . | 1556 | 8 | . | . | .
CCOc1ccc(CCNC(=O)CSc2cc(=O)n(CC)c3ccccc23)cc1OCC | 15 | 2106 | 31* | 1684 | 2084* | 20* | 25* | 18 | 17
Cc1cc(C)nc(-n2nc(C)cc2NC(=O)CN2CCc3ccccc3C2)n1 | -4 | . | -2 | . | 1463 | -3 | . | . | .
COc1ccc2c(c1)CCC1C2=NN(/C(C)=C/C(C)=O)C1c1cccc(F)c1 (stereo not drawn) | 4 | 1740 | -1 | 1632 | 1483 | -8 | . | . | .
COC(=O)c1c(C(=O)OC)c2cc(C)ccn2c1Cl | 3 | . | 9 | . | 1615 | 6 | . | . | .
COC(=O)c1sccc1-c1ccc(/C=N/OC(=O)c2ccccc2)o1 | 47* | . | 56* | . | 2291* | 31* | 56* | 49* | 40*
CCOC(=O)N1CCC(NC(=O)CSc2cc(=O)n(C)c3ccccc23)CC1 | 48* | . | 49* | . | 2545* | 47* | 40* | 26* | 25*
O=C(c1ccccc1)N1CCN(c2ccccc2F)CC1 | 9 | . | -1 | . | 1463 | 7 | . | . | .
O=C(CSc1nc(-c2ccccc2)cc(C(F)(F)F)n1)c1cccc([N+](=O)[O-])c1 | -3 | 1611 | -11 | 1568 | 1599 | -6 | . | . | .
CCn1c(SCC(=O)OC2CCCCC2)nnc1-c1ccncc1 | 13 | . | 29* | . | 2048* | 3 | -2 | -3 | -2
Cc1ccc(NC(=O)c2ccc(S(=O)(=O)N3CCC(C)CC3)cc2)cc1 | 1 | . | 5 | . | 1638 | 6 | . | . | .
